This is a sample that favours compounds with a hit; in the whole collection about 8.7% have one here.
TNAP act DEA: human TNAP enzyme activators, primary screen, biochemical, luminescent, intermediate phosphate acceptor level. Alkaline phosphatase, tissue-nonspecific isozyme (Homo sapiens), P05186. purified TNAP, CDP-star luminescence, 100 mM DEA, 30 min; active compounds read high; scale: 0 levamisole-inhibited, 1 vehicle-only enzyme. activation factor at 20 µM. 64,000 tested, under 10 active. AID 813, 2007;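 active = activation factor of at least 2 at 20 µM, relative to controls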
PostGolgi yeast: phenotypic screen on post-Golgi transport, primary screen | inhibition, % at 10 µM | AID 739, 2007 | post-Golgi transport phenotypic cell assay | hit rate 0.9% among 98,000;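 note: yeast cells grown in 1536-well plates; yeast grown about 18 h at 30C before absorbance read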
Cav32 inh: Cav3.2 calcium influx blockers – cell-based, Fluo-4 calcium fluorescence, FDSS, MLSMR library, primary screen. Voltage-dependent T-type calcium channel subunit alpha-1H (Homo sapiens), O95180. Cav3.2-expressing cells; active compounds read low. B-score at 10 µM. hit rate 4% among 100,000;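 active = single-dose well whose peak fluorescence ratio is a statistical outlier from its plate by either plate-standardised score or position-corrected B-score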
Target sequence (O95180 whole entry, looked up): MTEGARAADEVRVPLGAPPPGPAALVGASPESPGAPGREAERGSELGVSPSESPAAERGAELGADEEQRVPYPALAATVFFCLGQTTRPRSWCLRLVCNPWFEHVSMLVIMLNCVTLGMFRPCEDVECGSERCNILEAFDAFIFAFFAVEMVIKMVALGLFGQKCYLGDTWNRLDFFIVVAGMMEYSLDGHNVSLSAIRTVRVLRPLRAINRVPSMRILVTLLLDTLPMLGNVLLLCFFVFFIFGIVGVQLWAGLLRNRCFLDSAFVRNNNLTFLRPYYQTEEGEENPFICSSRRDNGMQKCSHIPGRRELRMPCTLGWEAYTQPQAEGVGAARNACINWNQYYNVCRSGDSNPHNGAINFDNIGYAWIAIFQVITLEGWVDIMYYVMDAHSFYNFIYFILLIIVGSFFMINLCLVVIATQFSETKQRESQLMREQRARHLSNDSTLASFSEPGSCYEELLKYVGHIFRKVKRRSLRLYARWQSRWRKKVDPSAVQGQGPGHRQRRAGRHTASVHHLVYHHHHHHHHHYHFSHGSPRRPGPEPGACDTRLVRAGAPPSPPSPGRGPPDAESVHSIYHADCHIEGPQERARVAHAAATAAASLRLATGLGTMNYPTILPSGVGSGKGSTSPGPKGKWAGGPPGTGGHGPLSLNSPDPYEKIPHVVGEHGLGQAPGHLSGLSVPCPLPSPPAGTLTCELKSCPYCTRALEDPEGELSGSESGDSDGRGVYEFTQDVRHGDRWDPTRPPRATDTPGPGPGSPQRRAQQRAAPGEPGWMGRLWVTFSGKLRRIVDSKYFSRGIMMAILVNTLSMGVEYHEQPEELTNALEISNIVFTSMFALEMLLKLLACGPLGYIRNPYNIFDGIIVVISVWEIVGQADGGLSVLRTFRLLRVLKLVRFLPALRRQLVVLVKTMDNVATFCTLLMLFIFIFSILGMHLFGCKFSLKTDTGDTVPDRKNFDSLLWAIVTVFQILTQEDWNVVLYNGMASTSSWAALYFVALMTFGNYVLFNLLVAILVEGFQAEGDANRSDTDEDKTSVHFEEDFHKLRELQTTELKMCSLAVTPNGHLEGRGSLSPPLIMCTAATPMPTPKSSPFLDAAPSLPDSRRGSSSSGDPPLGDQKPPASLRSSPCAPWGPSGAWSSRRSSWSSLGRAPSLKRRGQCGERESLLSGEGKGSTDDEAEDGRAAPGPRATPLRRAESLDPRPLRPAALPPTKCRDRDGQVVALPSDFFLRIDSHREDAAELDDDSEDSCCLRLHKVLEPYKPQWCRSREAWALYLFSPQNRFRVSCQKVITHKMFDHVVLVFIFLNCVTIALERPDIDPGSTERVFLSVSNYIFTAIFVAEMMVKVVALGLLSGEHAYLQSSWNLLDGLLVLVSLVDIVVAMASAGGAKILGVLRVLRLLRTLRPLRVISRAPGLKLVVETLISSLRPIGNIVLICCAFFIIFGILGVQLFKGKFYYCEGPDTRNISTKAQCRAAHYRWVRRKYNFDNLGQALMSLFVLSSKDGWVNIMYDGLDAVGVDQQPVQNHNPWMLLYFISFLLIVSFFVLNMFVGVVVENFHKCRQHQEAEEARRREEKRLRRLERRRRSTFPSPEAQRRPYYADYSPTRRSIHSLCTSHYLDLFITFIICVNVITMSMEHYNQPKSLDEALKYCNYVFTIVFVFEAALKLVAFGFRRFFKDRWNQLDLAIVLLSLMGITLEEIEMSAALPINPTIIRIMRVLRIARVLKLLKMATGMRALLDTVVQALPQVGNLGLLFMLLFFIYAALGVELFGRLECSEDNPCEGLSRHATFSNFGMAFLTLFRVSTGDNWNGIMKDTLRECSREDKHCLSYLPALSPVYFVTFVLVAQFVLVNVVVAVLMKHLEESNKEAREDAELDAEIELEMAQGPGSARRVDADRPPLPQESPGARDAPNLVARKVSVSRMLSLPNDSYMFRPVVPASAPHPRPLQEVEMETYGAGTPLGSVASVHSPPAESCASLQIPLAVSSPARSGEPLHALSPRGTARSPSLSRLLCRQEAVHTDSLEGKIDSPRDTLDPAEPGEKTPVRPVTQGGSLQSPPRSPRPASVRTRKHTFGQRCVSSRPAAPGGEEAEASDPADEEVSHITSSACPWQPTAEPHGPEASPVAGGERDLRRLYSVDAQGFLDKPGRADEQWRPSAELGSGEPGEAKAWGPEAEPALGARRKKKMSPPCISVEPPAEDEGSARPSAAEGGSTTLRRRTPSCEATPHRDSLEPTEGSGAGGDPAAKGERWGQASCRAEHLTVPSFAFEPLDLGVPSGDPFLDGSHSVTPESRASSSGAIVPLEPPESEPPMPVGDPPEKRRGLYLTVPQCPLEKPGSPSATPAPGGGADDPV
Smad3 FoxH1 inh: Smad3/FoxH1 peptide binding inhibitors, primary screen, biochemical, TR-FRET | Mothers against decapentaplegic homolog 3 (Homo sapiens), P84022 | TR-FRET Smad3/Dy647-FoxH1 peptide binding, europium anti-His | inhibition, % at 25 µM | hit rate 0.29% among 88,000;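 active = compounds that reduce the energy-transfer binding signal between the protein and its labelled peptide by more than half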;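 note: 0% = Smad3 plus labelled peptide maximal FRET and 100% = peptide-only background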
PostGolgi ctrl: growth inhibition of yeast control strain, primary screen, counter-screen for post-Golgi transport modulator project; inhibition, % at 10 µM; efflux-deficient yeast background strain, growth absorbance A615, 16 h; hit rate 5% among 98,000
hDAT+cocaine: changed hDAT dopamine uptake under cocaine IC80, either direction, primary screen, cocaine antagonist project, cell-based, LLC-PK1 hDAT, [14C]-dopamine uptake, MLSMR; Sodium-dependent dopamine transporter (Homo sapiens), Q01959; B-score at 10 µM; hit rate 1.3% among 110,000; LLC-PK1 hDAT cells, [14C]-dopamine uptake with cocaine IC80; actives deviate in either direction;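 active = Z score or B-score, a plate-position-corrected score, falls beyond the plate's 99.7% confidence bounds, in either direction; inactive = both scores lie inside the 99.7% bounds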;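 note: scored against the spread of the other compound wells on the same plate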
* = called active by the depositor; . = not tested or not shown. Cut-off read from the data, not from the text of the source, unless noted: active = inhibition above about 30%; inactive = the rest.

SMILES	TNAP act DEA	PostGolgi yeast	Cav32 inh	Smad3 FoxH1 inh	PostGolgi ctrl	hDAT+cocaine
CCN(CC)c1nc(SCC(=O)O)nc(N(CC)CC)n1	1	16.5	1.38	-12.9	40.3*	1.17
CCCNC(=O)CC1Sc2ccccc2NC1=O (stereo not given)	0.9	-5.8	-0.147	9.3	39.2*	0.335
COC(=O)c1ccc(CN2[C@H](C(=O)OC)C[C@@]3(O)[C@@H](O)[C@@H](O)[C@@H](O)C[C@@H]23)cc1	.	.	0.781	.	.	-0.0607
CCn1c(COc2ccccc2C)nnc1SCC(=O)CC(=O)Nc1ccccc1OC	1	-4.1	-4.93*	6.9	-2.7	3.13*
CCN(CCCNC(=O)CCNC(=O)Cn1cnc2ccccc2c1=O)c1cccc(C)c1	1	5.2	-0.329	-1.4	15.2	0.115
CSCCC(NC(=O)c1ccccc1)C(=O)NCc1ccco1 (stereo not given)	0.9	-7.4	0.867	-1.9	37.7*	-1.11
C/C(=N\OC(=O)c1ccc(OC(C)C)cc1)c1ccc(C)c(C)c1	.	-13.4	-2.4	.	5.8	0.506
[O-]/[N+](=C/c1ccc(F)cc1)c1ccccc1	0.9	9.8	0.494	.	32.7*	0.0374
CCOC(=O)c1c(C)oc2c1c(C(c1cccnc1)N1CCOCC1)c(O)c1ccccc12 (stereo not given)	.	-1.6	0.983	.	37.0*	1.23
COc1cccc(-c2nc(N3CCCCC3C)c3ccccc3n2)c1O (stereo not given)	0.8	18.3	0.481	-10.1	75.2*	0.00602
COc1c(N2CCNC(C)C2)c(F)cc2c(=O)c(C(=O)O)cn(C3CC3)c12 (stereo not given)	0.9	.	0.321	11.1	.	1.01
C[N+]1(CCCC[N+]2(C)CCCCCCC2)CCCCCCC1	.	.	.	15.3	.	.
Cc1cc(C)c2cc(CN(CCO)Cc3nnnn3Cc3ccc(F)cc3)c(=O)[nH]c2c1	1	10.4	-0.668	1.3	-0.6	2.47
COc1ccc(CCNC(=O)C2CCCN(Cc3nc(-c4ccccc4C)oc3C)C2)cc1OC (stereo not given)	1	8.2	.	9.6	-3.9	.
O=C(CSc1nc(Cc2ccccc2)nc2ccccc12)c1ccc2c(c1)OCCO2	.	20.1	-2.19	.	16.9	-0.142
c1ccc(Cn2nnnc2C(c2ccccc2)N2CCN(c3nc4ccccc4s3)CC2)cc1 (stereo not given)	0.9	-0.6	-0.0346	8.6	1.0	1.46
CCOC(=O)C(NC(C)=O)(Nc1ccc(S(=O)(=O)Nc2onc(C)c2C)cc1)C(F)(F)F (stereo not given)	0.9	34.8*	0.362	1.4	-4.1	-0.372
CC(C)CC(O)(CC(C)C)C(=O)NNc1ccccc1	.	.	1.25	1.9	.	-0.28
Cc1cc(C)n(CCn2nc(C)cc2C)n1	1	-1.6	0.406	9.0	36.6*	0.0162
COc1ccc(C(=O)Nc2nnc(-c3ccco3)s2)cc1	.	9.9	-0.299	-4.2	19.3	0.434
CC(C)c1[nH]nc2c1C1(CCN(Cc3ccccc3)CC1)C(C#N)=C(N)O2	1	-3.0	0.662	5.2	5.8	-0.0268
Cn1c(-c2c(N)n(CCCc3ccccc3)c3nc4ccccc4nc23)nc2ccccc21	.	25.3	-1.75	3.8	17.1	0.875
NC(=O)c1sc2nc3c(c(-c4ccc(Cl)cc4)c2c1N)CCCC3	.	6.7	0.4	4.2	34.7*	0.607
COc1ccc(-c2c(C)nn3c(N4CCC(C(=O)NCCN(C)C)CC4)cc(C)nc23)cc1OC	1	14.3	3.13*	12.6	6.5	0.0179
CCCCn1c(SCC(=O)Nc2ccccc2C(F)(F)F)nc2ccsc2c1=O	.	1.0	-1.19	6.1	11.4	-0.392
SMILES	TNAP act DEA	PostGolgi yeast	Cav32 inh	Smad3 FoxH1 inh	PostGolgi ctrl	hDAT+cocaine
CC(Nc1ccc(Br)cn1)c1cc(Cl)ccc1O (stereo not given)	0.8	-2.7	.	12.7	31.1*	.
CSc1nc(-c2ccc(C)cc2)nc(C(Cl)Cl)n1	.	3.4	.	.	-4.3	.
Cc1cc(/C=C(/C#N)c2cccc(Cl)c2)c(C)n1C	.	-0.4	.	.	42.9*	.
COc1ccc(C2=Nn3c(nnc3-c3ccco3)SC2)cc1	.	20.6	0.752	25.4	45.0*	0.908
CCOC(=O)C1CCCN(C(=O)c2cc3nc(-c4cccc(OC)c4)cc(C(F)(F)F)n3n2)C1 (stereo not given)	0.9	2.7	-2.6	2.3	4.4	2.7*
Cn1c(Sc2ccc(Cl)cc2)c(C=O)c2ccccc21	.	8.1	-0.336	.	37.4*	-0.0472
CC1CCCN(S(=O)(=O)c2ccc(NC(=O)c3cccc(-n4cnnn4)c3)cc2)C1 (stereo not given)	0.9	11.3	-2.79	-11.6	5.3	1.2
CC1=CC(C)(C)N(C(=O)CN2C(=O)c3ccccc3C2=O)c2ccccc21	0.9	-5.0	-1.43	8.0	20.4	0.799
Cc1ccc(S(=O)(=O)n2nc(OC(=O)c3c(-c4ccccc4Cl)noc3C)cc2N)cc1	0.9	-1.4	-7.37*	.	1.4	1.29
CCCOc1ccc(C2C(C(=O)OC)=C(C)N=C3SCCC(=O)N32)cc1OCC (stereo not given)	1	0.6	-0.518	4.8	4.7	0.716
O=C(COC(=O)c1cccc(S(=O)(=O)N2CCOCC2)c1)Nc1nc(-c2ccccc2Cl)cs1	.	4.8	-4.99*	17.1	-1.0	-1.51
COc1ccc(NC(=O)c2ccc(Cl)c(S(=O)(=O)N3CCc4ccccc4C3)c2)cn1	0.9	-1.5	-3.29	4.0	44.6*	-0.797
CNC(=O)CSCc1cnn(-c2ccccc2)c1-n1cccc1	.	21.3	1.21	-4.1	-3.5	-0.461
COc1cc(/C=C(\C#N)c2nc3ccccc3[nH]2)c([N+](=O)[O-])cc1OCc1ccccc1	.	10.7	-1.95	.	27.5	0.6
CCCn1c(CC)nc([N+](=O)[O-])c1S(=O)(=O)c1ccccc1	.	2.1	3.16	.	17.2	0.734
CCCCCc1c(C)nc(N2CCc3ccccc3C2)[nH]c1=O	1	-8.2	-0.373	0.6	9.6	0.497
CCCn1c(SCC(=O)Nc2ccccc2N2CCCCC2)nc2c1c(=O)n(C)c(=O)n2C	0.9	12.2	-4.41*	-4.6	21.8	1.13
CCCOc1ccccc1Cn1c(=O)oc2ccc(C)cc21	1	-0.9	-5.58*	-11.2	21.9	-0.141
Cc1cccc(C)c1OCc1nnc(SCC(=O)NCCc2ccccc2)o1	.	.	-5.68*	.	.	-0.417
CCOC(=O)c1ccc(NC(=O)CCc2nc(-c3ccc(C)cc3)no2)cc1	1	2.8	-3.02	17.8	4.8	0.362
Cc1nn(-c2ccccc2)c(Cl)c1C(=O)NCC(=O)O	0.9	0.8	-1.36	-16.9	3.7	0.0176
N=C(N)SCc1ccc(Cl)cc1Cl (tested in a mixture with another compound)	.	.	.	3.1	.	.
O=C(CN(C1CCCCC1)C1CCCCC1)N1CCc2ccccc2C1	.	29.6	-5.77*	.	12.0	0.915
CCOC(=O)c1ccc(NC(=O)c2nn(C)cc2Br)cc1	0.9	0.8	-0.303	-1.0	35.2*	-0.978
